The source of these data is PubChem BioAssay (EPA / NIEHS).

Inconclusive results are not listed. The source made the active and inactive calls. Rule for the calls, unless noted: active = hit-call score of the fitted dose curve at least 0.9, where 1 is the maximum; inactive = score below 0.9.

The target of test [1] is Myc proto-oncogene protein (Homo sapiens) (UniProt P01106). Briefly: ATG_Myc_CIS: Attagene CIS-FACTORIAL HepG2 Assay for human Myelocytomatosis (Myc) Proto-Oncogene Transcription Factor (AID 2282990). As to conditions: HepG2, Attagene cis-reporter transcription factor activity; actives raise or lower the signal. In outline: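 DMSO-normalised, bidirectionally fitted reporter mRNA signal. HepG2 cells transfected with cis reporter constructs, treated 24 h; transcripts detected by RT-PCR, 6-FAM primer extension and CE.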

Test [2] in a line: ATG_NF_kB_CIS: Attagene CIS-FACTORIAL HepG2 Assay for human Nuclear Factor Kappa B (NF-kB) (AID 2282991). To be noted: HepG2 Attagene cis-factorial NF-kB reporter mRNA; actives raise or lower the signal. In outline: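 Fluorescence of labelled RT-PCR products separated by capillary electrophoresis gives reporter mRNA levels from transfected HepG2 cells exposed 24 h; values are fitted in both directions relative to DMSO.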

Test [3] can be described thus: ATG_NRF2_ARE_CIS: Attagene CIS-FACTORIAL HepG2 Assay for human Nuclear Factor Erythroid 2 Related Factor 2 (NFR2) response to Antioxidant Response Elements (ARE) (AID 2282992). As to conditions: HepG2 Attagene ARE/NRF2 reporter, transcription factor activity; actives raise or lower the signal. In outline:
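Multiplexed reporter mRNA profiling in HepG2 after a 24 h chemical exposure. Curves fitted in both directions relative to DMSO negative control.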

Test [4] has as its target Cellular tumor antigen p53 (Homo sapiens) (UniProt P04637). The test is described as follows: ATG_p53_CIS: Attagene CIS-FACTORIAL HepG2 Assay for human p53 Transcription Factor (AID 2282994). As to conditions: HepG2 p53 cis-element reporter, Attagene mRNA; actives raise or lower the signal. In outline: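 Multiplexed reporter mRNA assay in human HepG2 liver cells; cis-regulated units report endogenous factor activity. Values come from bidirectional curve fitting against DMSO negative control after 24 h treatment.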

For test [5], the target named is human Peroxisome Proliferator-activated Receptor delta (PPARd), PPARD (gene 5467) (UniProt Q03181). Briefly: ATG_PPARd_TRANS: Attagene TRANS-FACTORIAL HepG2 Assay for human Peroxisome Proliferator-activated Receptor delta (PPARd) (AID 2283002; active = hit-call score of the fitted dose curve at least 0.9, where 1 is the maximum). In short, it runs like this:
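Measured quantity: GAL4-UAS reporter transcript induction in HepG2 after 24 h chemical dosing, with NR-Gal4 chimeras supplied by transient transfection. Detection by RT-PCR and capillary electrophoresis; upward fit against DMSO.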

Test [6] addresses human Retinoic Acid Receptor beta (RARb), RARB (gene 5915) (UniProt P10826). Briefly: ATG_RARb_TRANS: Attagene TRANS-FACTORIAL HepG2 Assay for human Retinoic Acid Receptor beta (AID 2283004; active = hit-call score of the fitted dose curve at least 0.9, where 1 is the maximum). In short, it runs like this:
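Transient transfection of HepG2 with multiple reporter units → chemical dosing, 24 h → total RNA isolation → RT with oligo(dT) → reporter-specific PCR, 6-FAM primer extension, HpaI digest → capillary electrophoresis. Positive direction vs DMSO control.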

The target in test [7] is Retinoic acid receptor alpha (Homo sapiens) (UniProt P10276). The test is described as follows: ATG_RARa_TRANS: Attagene TRANS-FACTORIAL HepG2 Assay for human Retinoic Acid Receptor alpha (RARa) (AID 2283005; active = hit-call score of the fitted dose curve at least 0.9, where 1 is the maximum). In short, it runs like this: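 HepG2 cells transiently transfected with multiple reporter units expressing chimeric RARα-GAL4 fusion, with GAL4-UAS-driven reporters. After 24 h compound exposure, reporter mRNA induction quantified by RT-PCR and capillary electrophoresis with fluorescent labeling; gain-of-signal fitted relative to DMSO control.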

Test [8] addresses Peroxisome proliferator-activated receptor gamma (Homo sapiens) (UniProt P37231). The test is described as follows: ATG_PPARg_TRANS: Attagene TRANS-FACTORIAL HepG2 Assay for human Peroxisome Proliferator-activated Receptor-gamma (PPARg) (AID 2283007; active = hit-call score of the fitted dose curve at least 0.9, where 1 is the maximum). In outline: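 Twenty-four hours after chemical dosing of transiently transfected HepG2 cells, isolated RNA was converted to cDNA, reporter sequences amplified and 6-FAM-labelled, then HpaI-digested and analysed by capillary electrophoresis. Signal increase against DMSO was fitted.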

In test [9] the target is Nuclear receptor subfamily 1 group I member 2 (Homo sapiens) (UniProt O75469). The test is described as follows: ATG_PXR_TRANS: Attagene TRANS-FACTORIAL HepG2 Assay for human Pregnane X Receptor (PXR) (AID 2283008; active = hit-call score of the fitted dose curve at least 0.9, where 1 is the maximum). In outline: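 Measures mRNA induction of a GAL4-UAS-driven reporter in human HepG2 cells transiently expressing PXR fused to Gal4, following 24 h treatment. DMSO served as negative control and baseline.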

Test [10] concerns the target human Retinoic Acid Receptor gamma (RARg), RARG (gene 5916) (UniProt P13631). The test is described as follows: ATG_RARg_TRANS: Attagene TRANS-FACTORIAL HepG2 Assay for human Retinoic Acid Receptor gamma (RARg) (AID 2283009; active = hit-call score of the fitted dose curve at least 0.9, where 1 is the maximum). In outline: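 Transient transfection of HepG2 with multi-reporter constructs, then 24 h chemical treatment. Total RNA isolated, reverse-transcribed, PCR-amplified, fluorescently labelled and resolved by capillary electrophoresis; activity scored as mRNA induction versus DMSO.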

Test [11] concerns the target human RAR-related Orphan Receptor gamma (RORg), RORC (gene 6097) (UniProt P51449). Briefly: ATG_RORg_TRANS: Attagene TRANS-FACTORIAL HepG2 Assay for human RAR-related Orphan Receptor gamma (RORg) (AID 2283011; active = hit-call score of the fitted dose curve at least 0.9, where 1 is the maximum). In outline:
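First, HepG2 liver cells were transfected with GAL4-UAS-driven reporter constructs and the RORg-Gal4 fusion. Next, they were treated with chemical for 24 h. Finally, reporter mRNA was quantified by RT-PCR and capillary electrophoresis, with upward activity fitted against DMSO.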

Test [12] addresses human RAR-related Orphan Receptor beta (RORb), RORB (gene 6096) (UniProt Q92753). Briefly: ATG_RORb_TRANS: Attagene TRANS-FACTORIAL HepG2 Assay for human RAR-related Orphan Receptor beta (RORb) (AID 2283010; active = hit-call score of the fitted dose curve at least 0.9, where 1 is the maximum). In short, it runs like this:
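Readout is reporter-gene mRNA induction, detected as fluorescence after RT-PCR and capillary electrophoresis, fitted for gain of signal against DMSO controls. Transiently transfected HepG2 liver cells carrying GAL4-UAS reporter constructs were treated for 24 hours.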

Test [13] is described as follows: ATG_Oct_MLP_CIS: Attagene CIS-FACTORIAL HepG2 Assay for human Octamer-Binding Transcription Factor (Oct) (AID 2282993). To be noted: HepG2 Attagene cis-factorial Oct reporter, mRNA; actives raise or lower the signal. In outline: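 HepG2 cells transiently transfected with cis-element-driven reporter transcription units (endogenous TF activity); 24 h compound exposure. Reporter mRNA quantified by RT-PCR, 6-FAM labelling, HpaI digestion and capillary electrophoresis; bidirectional fit versus DMSO baseline.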

Test [14] deals with human Peroxisome Proliferator-activated Receptor alpha (PPARa), PPARA (gene 5465) (UniProt Q07869). The test is described as follows: ATG_PPARa_TRANS: Attagene TRANS-FACTORIAL HepG2 Assay for human Peroxisome Proliferator-activated Receptor alpha (PPARa) (AID 2283001; active = hit-call score of the fitted dose curve at least 0.9, where 1 is the maximum;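 for AC50: potency for gain of reporter signal over DMSO so agonist or activator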). In short, it runs like this:
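Gain-of-signal endpoint: reporter mRNA induction relative to DMSO, detected by fluorescent RT-PCR and capillary electrophoresis. HepG2 cells transiently carried GAL4-UAS-driven reporter units plus NR-Gal4 fusion; exposure lasted 24 h.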

A short description of test [15]: BSK_3C_TissueFactor: BioMAP Diversity Plus: 3C Assay for Tissue Factor Biomarker Activity (AID 2282997). To be noted: BioMAP 3C HUVEC, tissue factor biomarker readout; actives raise or lower the signal. In short, it runs like this:
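ELISA read-out of Tissue Factor levels on human umbilical vein endothelium collected 24 h after chemical dosing. Gain or loss of signal was fitted relative to DMSO.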

The nature of test [16]: BSK_3C_uPAR: BioMAP Diversity Plus: 3C Assay for Urokinase-type plasminogen activator receptor (uPAR) Biomarker Activity (AID 2282998). To be noted: BioMAP 3C HUVEC, uPAR biomarker ELISA; actives raise or lower the signal. In outline:
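Primary human umbilical vein endothelial cells, 3C system; surface uPAR measured by ELISA 24 h after dosing. Cytotoxicity via SRB total protein in parallel cultures; bidirectional fit against DMSO.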
For orientation: In an ELISA, binding on a coated surface is turned into a signal by an enzyme label.

Test [17] is described as follows: BSK_3C_VCAM1: BioMAP Diversity Plus: 3C Assay for Vascular cell adhesion molecule 1 (VCAM1) Biomarker Activity (AID 2282999). As to conditions: BioMAP 3C HUVEC, VCAM1 ELISA, cytokine-stimulated; actives raise or lower the signal. In outline:
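Human umbilical vein endothelial cells were dosed with compound for 24 h, after which cell-surface VCAM-1 was quantified by ELISA. Bidirectional curve fitting used DMSO as negative control and activity baseline.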

Test [18] can be described thus: BSK_4H_Eotaxin3: BioMAP Diversity Plus: 4H Assay for Eotaxin 3 Biomarker Activity (AID 2283000).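 For outcome: CCL26 protein level quantified by ELISA in parallel with SRB cytotoxicity check.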 As to conditions: primary human endothelial cells (HUVEC); actives raise or lower the signal. In short, it runs like this:
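Chemicals were added to human umbilical vein endothelium cultures, and Eotaxin-3 was quantified by ELISA at 24 h. Values were derived by bidirectional fitting with DMSO serving as negative control and activity baseline.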

Test [19] is described as follows: BSK_3C_Proliferation: Cell Proliferation Assessment in the BioMAP Diversity Plus: 3C Assay (AID 2283006).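 For AC50: potency may reflect either rise or fall in cell number versus DMSO.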 To be noted: primary human endothelial cells (HUVEC). In outline: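 Read-out is total protein by SRB absorbance at 560 nm, taken as a proxy for relative cell number. Primary human umbilical vein endothelium cultured below confluence was dosed for 48 h, TCA-fixed and SRB-stained; curves were fitted bidirectionally versus DMSO.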

human Peroxisome Proliferator-activated Receptor delta (PPARd), PPARD (gene 5467), sequence (Q03181 whole entry, looked up, the tested form may be a part): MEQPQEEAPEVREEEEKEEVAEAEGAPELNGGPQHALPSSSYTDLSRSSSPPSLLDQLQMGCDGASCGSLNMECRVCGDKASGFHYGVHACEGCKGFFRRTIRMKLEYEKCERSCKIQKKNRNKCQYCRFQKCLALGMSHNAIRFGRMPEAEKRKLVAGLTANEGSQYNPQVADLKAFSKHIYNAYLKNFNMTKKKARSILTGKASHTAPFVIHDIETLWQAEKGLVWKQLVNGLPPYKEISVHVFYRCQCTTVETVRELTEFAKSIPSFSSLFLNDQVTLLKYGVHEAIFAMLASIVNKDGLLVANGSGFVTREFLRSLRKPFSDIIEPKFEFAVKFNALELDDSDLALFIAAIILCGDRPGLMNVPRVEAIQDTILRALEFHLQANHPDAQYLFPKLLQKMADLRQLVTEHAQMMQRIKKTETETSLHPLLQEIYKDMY
Cellular tumor antigen p53 (Homo sapiens), sequence (P04637 whole entry, looked up): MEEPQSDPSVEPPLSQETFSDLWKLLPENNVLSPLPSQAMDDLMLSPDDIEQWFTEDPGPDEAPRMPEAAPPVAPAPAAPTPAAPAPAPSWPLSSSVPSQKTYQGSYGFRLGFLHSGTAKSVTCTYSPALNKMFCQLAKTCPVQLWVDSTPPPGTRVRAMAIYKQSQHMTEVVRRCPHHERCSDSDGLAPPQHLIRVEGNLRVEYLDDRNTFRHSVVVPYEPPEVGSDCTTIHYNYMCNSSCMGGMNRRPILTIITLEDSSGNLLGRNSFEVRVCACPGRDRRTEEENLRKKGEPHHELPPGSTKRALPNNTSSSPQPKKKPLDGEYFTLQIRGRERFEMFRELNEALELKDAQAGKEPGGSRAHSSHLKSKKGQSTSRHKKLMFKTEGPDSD
Peroxisome proliferator-activated receptor gamma (Homo sapiens), sequence (P37231 whole entry, looked up): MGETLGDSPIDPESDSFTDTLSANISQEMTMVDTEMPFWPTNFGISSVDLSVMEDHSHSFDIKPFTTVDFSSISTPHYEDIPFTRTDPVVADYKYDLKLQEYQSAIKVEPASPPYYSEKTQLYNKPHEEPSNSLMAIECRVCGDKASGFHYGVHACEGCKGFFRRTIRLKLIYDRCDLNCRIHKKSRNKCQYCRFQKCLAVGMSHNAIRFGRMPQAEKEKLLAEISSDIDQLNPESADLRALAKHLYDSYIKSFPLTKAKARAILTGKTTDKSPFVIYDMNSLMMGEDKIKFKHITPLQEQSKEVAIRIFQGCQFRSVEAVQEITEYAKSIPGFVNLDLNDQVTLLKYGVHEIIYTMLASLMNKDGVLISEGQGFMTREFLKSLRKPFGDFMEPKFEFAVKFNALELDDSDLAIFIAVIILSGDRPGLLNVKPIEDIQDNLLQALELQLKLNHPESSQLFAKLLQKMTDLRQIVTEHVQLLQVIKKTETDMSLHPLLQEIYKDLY
human Retinoic Acid Receptor beta (RARb), RARB (gene 5915), sequence (P10826 whole entry, looked up): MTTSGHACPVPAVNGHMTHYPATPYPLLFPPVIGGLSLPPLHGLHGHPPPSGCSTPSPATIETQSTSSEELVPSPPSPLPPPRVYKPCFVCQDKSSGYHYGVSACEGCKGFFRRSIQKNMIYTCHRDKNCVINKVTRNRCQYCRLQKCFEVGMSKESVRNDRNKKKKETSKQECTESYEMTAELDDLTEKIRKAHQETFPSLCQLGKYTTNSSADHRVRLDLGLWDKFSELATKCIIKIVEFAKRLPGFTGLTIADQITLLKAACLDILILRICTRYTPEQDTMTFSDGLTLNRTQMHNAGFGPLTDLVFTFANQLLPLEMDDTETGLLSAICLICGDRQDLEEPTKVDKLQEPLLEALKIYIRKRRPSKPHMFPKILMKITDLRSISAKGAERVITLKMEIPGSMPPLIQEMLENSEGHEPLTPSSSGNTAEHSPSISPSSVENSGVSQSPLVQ
human Peroxisome Proliferator-activated Receptor alpha (PPARa), PPARA (gene 5465), sequence (Q07869 whole entry, looked up, the tested form may be a part): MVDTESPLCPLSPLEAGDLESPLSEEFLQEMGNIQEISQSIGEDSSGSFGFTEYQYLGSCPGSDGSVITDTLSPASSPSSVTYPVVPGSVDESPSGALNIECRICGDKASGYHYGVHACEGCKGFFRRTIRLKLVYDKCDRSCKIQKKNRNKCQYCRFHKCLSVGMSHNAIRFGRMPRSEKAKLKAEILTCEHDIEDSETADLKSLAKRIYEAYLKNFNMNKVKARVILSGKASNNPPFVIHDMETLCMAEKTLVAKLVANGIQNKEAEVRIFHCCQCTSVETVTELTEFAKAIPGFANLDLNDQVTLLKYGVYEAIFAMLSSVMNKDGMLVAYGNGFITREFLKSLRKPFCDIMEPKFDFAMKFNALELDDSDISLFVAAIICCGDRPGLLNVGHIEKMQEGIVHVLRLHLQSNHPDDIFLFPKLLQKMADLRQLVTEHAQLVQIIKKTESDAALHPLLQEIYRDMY
human RAR-related Orphan Receptor gamma (RORg), RORC (gene 6097), sequence (P51449 whole entry, looked up, the tested form may be a part): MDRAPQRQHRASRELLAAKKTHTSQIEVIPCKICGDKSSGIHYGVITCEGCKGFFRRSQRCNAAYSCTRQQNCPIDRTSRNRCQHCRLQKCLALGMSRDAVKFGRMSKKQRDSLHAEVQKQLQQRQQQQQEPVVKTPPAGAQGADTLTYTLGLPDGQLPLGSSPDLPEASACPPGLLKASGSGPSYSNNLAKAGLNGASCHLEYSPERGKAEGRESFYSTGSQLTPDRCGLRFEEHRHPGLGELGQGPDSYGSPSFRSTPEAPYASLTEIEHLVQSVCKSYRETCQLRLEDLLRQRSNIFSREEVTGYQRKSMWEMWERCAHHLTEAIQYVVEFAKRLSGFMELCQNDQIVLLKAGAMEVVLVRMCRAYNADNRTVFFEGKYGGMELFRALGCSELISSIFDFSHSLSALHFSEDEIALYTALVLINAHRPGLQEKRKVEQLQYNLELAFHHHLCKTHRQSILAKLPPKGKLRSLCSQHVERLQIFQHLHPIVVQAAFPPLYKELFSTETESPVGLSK
Myc proto-oncogene protein (Homo sapiens), sequence (P01106 whole entry, looked up): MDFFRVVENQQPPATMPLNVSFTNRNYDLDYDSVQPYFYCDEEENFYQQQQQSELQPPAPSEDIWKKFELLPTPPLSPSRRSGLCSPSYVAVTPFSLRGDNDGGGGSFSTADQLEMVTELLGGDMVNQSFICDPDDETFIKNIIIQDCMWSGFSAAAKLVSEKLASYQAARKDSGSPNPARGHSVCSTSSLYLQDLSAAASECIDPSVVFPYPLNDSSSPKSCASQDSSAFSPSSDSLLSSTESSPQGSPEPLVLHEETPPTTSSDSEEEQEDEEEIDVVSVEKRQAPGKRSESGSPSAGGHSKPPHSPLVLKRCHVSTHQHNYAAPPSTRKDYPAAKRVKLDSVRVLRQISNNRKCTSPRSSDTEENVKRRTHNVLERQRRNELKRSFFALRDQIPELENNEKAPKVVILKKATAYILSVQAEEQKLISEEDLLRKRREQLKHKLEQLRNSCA
human RAR-related Orphan Receptor beta (RORb), RORB (gene 6096), sequence (Q92753 whole entry, looked up, the tested form may be a part): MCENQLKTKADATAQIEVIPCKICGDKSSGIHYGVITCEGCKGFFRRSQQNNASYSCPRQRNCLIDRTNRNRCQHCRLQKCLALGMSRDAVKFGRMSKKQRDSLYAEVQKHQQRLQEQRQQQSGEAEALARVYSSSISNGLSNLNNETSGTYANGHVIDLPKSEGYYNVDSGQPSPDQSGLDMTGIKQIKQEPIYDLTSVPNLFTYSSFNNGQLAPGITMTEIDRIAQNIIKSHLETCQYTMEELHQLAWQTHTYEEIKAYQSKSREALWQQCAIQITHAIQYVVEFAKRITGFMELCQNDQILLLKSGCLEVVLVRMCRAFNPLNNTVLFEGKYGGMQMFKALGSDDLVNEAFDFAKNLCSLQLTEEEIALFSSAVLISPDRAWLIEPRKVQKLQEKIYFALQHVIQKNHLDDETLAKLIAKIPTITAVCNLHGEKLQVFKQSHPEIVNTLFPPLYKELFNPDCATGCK
Nuclear receptor subfamily 1 group I member 2 (Homo sapiens), sequence (O75469 whole entry, looked up, the tested form may be a part): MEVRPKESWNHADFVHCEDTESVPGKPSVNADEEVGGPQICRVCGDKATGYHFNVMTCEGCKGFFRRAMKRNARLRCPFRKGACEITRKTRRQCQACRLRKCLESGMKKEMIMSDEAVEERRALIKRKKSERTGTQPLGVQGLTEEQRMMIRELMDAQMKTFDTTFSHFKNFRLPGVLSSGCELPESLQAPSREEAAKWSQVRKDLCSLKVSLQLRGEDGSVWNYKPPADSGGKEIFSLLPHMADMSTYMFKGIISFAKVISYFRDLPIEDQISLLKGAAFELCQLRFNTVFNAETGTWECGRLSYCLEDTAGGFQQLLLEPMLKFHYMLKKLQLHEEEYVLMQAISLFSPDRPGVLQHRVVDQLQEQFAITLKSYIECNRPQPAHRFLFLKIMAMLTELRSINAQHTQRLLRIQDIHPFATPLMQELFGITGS
Retinoic acid receptor alpha (Homo sapiens), sequence (P10276 whole entry, looked up, the tested form may be a part): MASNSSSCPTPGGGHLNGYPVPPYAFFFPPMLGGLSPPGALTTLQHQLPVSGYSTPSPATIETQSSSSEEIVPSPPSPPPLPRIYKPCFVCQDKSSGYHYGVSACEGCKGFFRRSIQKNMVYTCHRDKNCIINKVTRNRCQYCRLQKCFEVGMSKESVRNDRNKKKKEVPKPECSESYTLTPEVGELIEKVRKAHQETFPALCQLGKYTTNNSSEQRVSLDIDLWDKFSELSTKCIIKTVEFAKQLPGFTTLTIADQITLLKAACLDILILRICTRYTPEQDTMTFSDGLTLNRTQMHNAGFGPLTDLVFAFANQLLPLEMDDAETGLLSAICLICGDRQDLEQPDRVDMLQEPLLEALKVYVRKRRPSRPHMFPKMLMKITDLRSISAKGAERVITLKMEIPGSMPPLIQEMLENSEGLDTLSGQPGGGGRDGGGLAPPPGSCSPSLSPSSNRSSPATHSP

`C=CC(C)C#N` (stereo unspecified): the call in [1], in test [2], in test [3], in [4], in [5] and in test [6] was inactive. Further, the outcome in test [7], in test [8], in [9], in [10] and in [11] was inactive.
In the case of `[Cl][Au]([Cl])[Cl]`, the call in test [1], in test [2], in [4], in test [5] and in test [11] was inactive. Also, the AC50 – broadly, the midpoint of the concentration-response curve, whichever way the signal moves – in test [3] was 0.156 µM (active).
As to `CCCCOCC`, the outcome in [1], in test [2], in test [3], in test [4], in [5] and in [7] was inactive. Moreover, the call in test [8], in test [12] and in test [11] was inactive.
Consider `CC(C)(C)OC(=O)c1ccc(O)cc1`, for which the outcome in [1], in [2], in [5] and in [9] was inactive. In addition, the AC50 is 35 µM (active) in test [3], 100 µM (active) in test [13] and 39.4 µM (active) in test [8].
In the case of `OCC(O)c1ccccc1` (stereo unspecified), the call in test [1], in test [3], in test [13], in test [4], in [14] and in [5] was inactive. Besides, the result in [9] and in test [12] was inactive.
Consider `O=C1OC(=O)c2c(Cl)c(Cl)c(Cl)c(Cl)c21`, for which the call in test [1], in [3], in test [13], in test [4], in test [14] and in test [5] was inactive. Further, the compound was called inactive in test [6] and in [12].
Take `CC(=O)Nc1ccc(C(=O)CCl)cc1`: the compound was called inactive in [1], in test [13], in [4], in [6] and in test [9]. The AC50 in test [3] is 0.41 µM (active); in test [15], 9.37 µM (active); in test [16] it was 9.48 µM (active); in test [17], 6.27 µM (active); in [18], 6.53 µM (active); in test [14], 2.66 µM (active). Moreover, the results for the AC50 in test [19] and in test [8] were 6.13 µM (active) and 2.31 µM (active), respectively.
Take `COc1ccc(CCC(C)=O)cc1`: the compound was called inactive in test [1], in [3], in [13], in test [4], in test [14] and in test [8]. Also, the outcome in test [9] and in [12] was inactive.
`CC=Cc1ccc(OCC)c(O)c1`: the outcome in test [1], in test [3], in test [13], in [4], in test [15] and in [16] was inactive. Also, the result in test [17], in test [18], in test [14] and in [19] was inactive. The AC50 in test [8] is 31.8 µM (active).
